Results as given in the supplement of paper PMC12350171.
Structures can show the parent of a compound that is named as a salt. Values without a mark were called inactive.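 Rule for the calls: active = normalised median growth AUC below 0.1 of DMSO control; inactive = AUC 0.1 or higher.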

Legend:
Test in all cases: growth AUC normalised to DMSO control (median) (fraction of control); higher = less growth inhibition, active = hit call of the paper
Conditions in all cases: 20 µM
P. vulgatus RND KO = test system: P. vulgatus RND KO
In short: (§1)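 After two overnight anaerobic passages, strains were inoculated at OD578 0.01 into mGAM in 96-well plates containing approved-drug library compounds at 20 μM and 1% DMSO. Growth was followed by reading OD578 hourly for 24 h within an anaerobic incubator. Area under the curve, taken by the trapezoidal rule up to the start of stationary phase, was normalised to same-plate vehicle wells, and the median of three biological replicates is listed.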

P. vulgatus WT = test system: P. vulgatus WT
In short: as §1

[1] = test system: S. enterica typhimurium WT
In short: as §1

[2] = test system: S. enterica typhimurium tolC KO
In short: as §1
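Note: active when median AUC fell below 0.1.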

Row | SMILES | growth AUC normalised to DMSO control (P. vulgatus RND KO) | growth AUC normalised to DMSO control (P. vulgatus WT) | growth AUC normalised to DMSO control [1] | growth AUC normalised to DMSO control [2]
1 | Cc1ccccc1C(=O)Nc1ccc(C(=O)N2CCCC(O)c3cc(Cl)ccc32)c(C)c1 (configuration not stated) [Tolvaptan] | 0.919 | 0.928 | 0.993 | 0.94
2 | CC1=C(C(=O)O)N2C(=O)[C@@H](NC(=O)[C@H](N)c3ccccc3)[C@H]2SC1 [Cephalexin monohydrate] | 1.04 | 1.04 | 0.999 | 0.968
3 | Cc1ccnc2c1NC(=O)c1cccnc1N2C1CC1 [Nevirapine] | 0.995 | 1.01 | 1 | 1
4 | Oc1c(Br)cc(Br)c2cccnc12 [Broxyquinoline] | 0.294 | 0.0591 (active) | 0.986 | 0.561
5 | C[C@@H](NCCCc1cccc(C(F)(F)F)c1)c1cccc2ccccc12 [Cinacalcet hydrochloride] | 1.01 | 1.02 | 1.01 | 0.996
6 | COC(=O)[C@H](c1ccccc1Cl)N1CCc2sccc2C1 [Clopidogrel] | 0.999 | 0.996 | 1 | 0.914
7 | N#Cc1cc(NC(=O)C(=O)O)c(Cl)c(NC(=O)C(=O)O)c1 [Lodoxamide] | 1 | 1.04 | 1 | 1.01
8 | CC(C)CN(C[C@@H](O)[C@H](Cc1ccccc1)NC(=O)O[C@H]1CCOC1)S(=O)(=O)c1ccc(N)cc1 [Amprenavir] | 1.01 | 1.06 | 0.995 | 0.995
9 | CN1CCC(=C2c3ccccc3CCc3cccnc32)CC1 [Azatadine maleate] | 0.998 | 0.987 | 1 | 0.993
10 | CCOc1ccccc1OCCN[C@H](C)Cc1ccc(OC)c(S(N)(=O)=O)c1 [(R)-Tamsulosin hydrochloride] | 0.997 | 1.01 | 1 | 0.965
11 | C[C@]12CCC3=C4CCC(=O)C=C4CC[C@H]3[C@@H]1CC[C@@]2(O)CC#N [Dienogest] | 1.03 | 1.04 | 1.02 | 1.02
12 | O=C1Nc2ccccc2C1(c1ccc(O)cc1)c1ccc(O)cc1 [Oxyphenisatin] | 1.04 | 1.04 | 0.994 | 0.99
13 | CCCC(=O)OCOC(=O)C1=C(C)NC(C)=C(C(=O)OC)C1c1cccc(Cl)c1Cl (configuration not stated) [Clevidipine] | 0.986 | 0.992 | 0.98 | 1
14 | Cc1ccc(Nc2c(F)cccc2Cl)c(CC(=O)O)c1 [Lumiracoxib] | 0.985 | 1.01 | 1 | 1
15 | Cc1ccc(C(=O)c2cc(O)c(O)c([N+](=O)[O-])c2)cc1 [Tolcapone] | 0.474 | 0.0123 (active) | 0.993 | 0.91
16 | COc1nc(N)nc2c1ncn2[C@@H]1O[C@H](CO)[C@@H](O)[C@@H]1O [Nelarabine] | 0.98 | 0.981 | 0.997 | 0.981
17 | OC[C@H]1O[C@@H](c2ccc(Cl)c(Cc3ccc(O[C@H]4CCOC4)cc3)c2)[C@H](O)[C@@H](O)[C@@H]1O [Empagliflozin] | 1.02 | 1.04 | 1.01 | 0.992
18 | CC(=O)N[C@@H](CCC(N)=O)C(=O)O [Acetyl-L-glutamine] | 0.995 | 1 | 0.998 | 0.999
19 | CCCCOCCOCCOCc1cc2c(cc1CCC)OCO2 [Piperonyl butoxide] | 1.08 | 1.05 | 1.02 | 0.872
20 | CC(C)OC(=O)C(C(=O)OC(C)C)=C1SC=CS1 [Malotilate] | 0.988 | 0.977 | 1 | 0.899
21 | CC(=O)Nc1cccc(O)c1 [Metacetamol] | 1 | 1.01 | 1 | 0.987
22 | CCOC(=O)C(C)(N)Cc1cc(I)c(Oc2cc(I)c(O)c(I)c2)c(I)c1 (configuration not stated) [Etiroxate hydrochloride] | 0.415 | 0.571 | 1.01 | 1

Row | SMILES | growth AUC normalised to DMSO control (P. vulgatus RND KO) | growth AUC normalised to DMSO control (P. vulgatus WT) | growth AUC normalised to DMSO control [1] | growth AUC normalised to DMSO control [2]
23 | CC(=O)Oc1cc2c(s1)CCN(C(C(=O)C1CC1)c1ccccc1F)C2 (configuration not stated) [Prasugrel] | 1.06 | 1.07 | 1.03 | 1.01
24 | NC(=O)c1ncn([C@@H]2O[C@H](CO)[C@@H](O)[C@H]2O)c1O [Mizoribine] | 1.04 | 1.01 | 1.01 | 0.996
25 | COc1cc2/c(=N/c3ccc(Br)cc3F)nc[nH]c2cc1OCC1CCN(C)CC1 [Vandetanib] | 1.1 | 1.08 | 1.02 | 1.01
26 | CN1c2cc(O)c(N=NC(N)=O)cc2CC1S(=O)(=O)O (configuration not stated) [Carbazochrome sodium sulfonate] | 1.01 | 1 | 1 | 0.993
27 | CO[C@@H]1[C@@H](O[C@@H]2O[C@H](C)[C@@H](O[C@H]3C[C@@](C)(O)[C@@H](O)[C@H](C)O3)[C@H](N(C)C)[C@H]2O)[C@@H](CC=O)C[C@@H](C)[C@@H](O[C@H]2CC[C@H](N(C)C)[C@@H](C)O2)/C=C/C=C/C[C@@H](C)OC(=O)C[C@H]1OC(C)=O [Acetyl spiramycin] | 0.0119 (active) | 0.00707 (active) | 0.991 | 0.65
28 | CCCCc1oc2ccc(NS(C)(=O)=O)cc2c1C(=O)c1ccc(OCCCN(CCCC)CCCC)cc1 [Dronedarone hydrochloride] | 1.01 | 1.03 | 1 | 1
29 | COc1ncnc(NS(=O)(=O)c2ccc(N)cc2)c1OC [Sulfadoxine] | 0.981 | 0.982 | 0.99 | 0.993
30 | CC#CCn1c(N2CCC[C@@H](N)C2)nc2c1c(=O)n(Cc1nc(C)c3ccccc3n1)c(=O)n2C [Linagliptin] | 0.987 | 1.02 | 1 | 0.98
31 | Cc1nc2ccccc2n1Cc1ccc(Cl)cc1 [Chlormidazole] | 0.974 | 0.95 | 0.951 | 0.833
32 | C[C@H](Cc1cc2c(c(C(N)=O)c1)N(CCCO)CC2)NCCOc1ccccc1OCC(F)(F)F [Silodosin] | 1.06 | 1.05 | 1.01 | 0.961
33 | OC[C@H]1O[C@H](O[C@H]2O[C@H](CO)[C@@H](O)[C@H](O)[C@H]2O)[C@H](O)[C@@H](O)[C@@H]1O [Trehalose dihydrate] | 1 | 1 | 1.01 | 1.01
34 | CCc1oc2ccccc2c1C(=O)c1ccc(O)cc1 [Benzarone] | 0.881 | 0.794 | 1 | 0.858
35 | CC(C(=O)O)c1ccc(CC2CCCC2=O)cc1 (configuration not stated) [Loxoprofen] | 1.01 | 1.01 | 1.01 | 1.01
36 | CS(=O)(=O)c1ccc([C@@H](O)[C@@H](CF)NC(=O)C(Cl)Cl)cc1 [Florfenicol] | 0.0099 (active) | 0.00788 (active) | 0.00248 (active) | 0.00279 (active)
37 | CC(COc1ccccc1)NN (configuration not stated) [Phenoxypropazine dihydrochloride] | 1.07 | 1.08 | 1.01 | 0.994
38 | Cc1cc(NS(=O)(=O)c2ccc(N)cc2)nc(C)n1 [Sulfisomidine] | 1.03 | 1.03 | 1 | 0.995
39 | COc1c(O)cc2c(c1O)[C@@H]1O[C@H](CO)[C@@H](O)[C@H](O)[C@H]1OC2=O [Bergenin] | 1.04 | 1.01 | 1.02 | 0.995
40 | CC(=O)Nc1c(I)c(NC(C)=O)c(I)c(C(=O)O)c1I [Diatrizoic acid dihydrate] | 0.922 | 0.995 | 0.998 | 0.995
41 | O=C(NCCCN1CCOCC1)c1ccc(Cl)cc1 [Eprobemide] | 1.04 | 1.03 | 1.01 | 1
42 | O=C1CC[C@@H](C(=O)N2CSC[C@H]2C(=O)O)N1 [Pidotimod] | 0.991 | 0.993 | 1 | 0.991
43 | CO/N=C1\CN(c2nc3c(cc2F)c(=O)c(C(=O)O)cn3C2CC2)CC1CN (configuration not stated) [Gemifloxacin mesylate] | 0.0152 (active) | 0.0136 (active) | 0.0112 (active) | 0.0027 (active)
